From PubChem BioAssay AID1626 (SRMLSC, 2009)
Among all 220,000 compounds or so, about 2,000 (0.91%) were called active. Inconclusive results (about 2%) are left out. A selection follows. Results with a measured potency or affinity are listed apart. Values without a mark were called inactive. Rule as the data show it: inconclusive = inhibition above about 80% without an active follow-up result; inactive = below that; test concentration not stated here.

assay: M. tuberculosis H37Rv growth inhibitors, H37Rv strain (AID 1626); details: active compounds read high, concentration not given here;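 also: bacteria incubated seven days before Alamar blue readout; 0% = bacteria only wells and 100% = bacteria with antibiotic wells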

Row | SMILES | inhibition [%]
1 | O=C(NC1CCS(=O)(=O)C1)C1C2CC3CC(C2)CC1C3 (configuration not stated) | 0.76
2 | O=C1CCCC(=O)C1Sc1ccc(Cl)cc1 | 3.4
3 | CC1(C)OC(c2ccccc2)=C/C(=C/C=Nc2ccccc2)O1 | -2.83
4 | COc1ccc(N=C/C=C2\C=C(c3ccccc3)OC(C)(C)O2)cc1 | 76.4
5 | C1CSC2(N1)C1CC3CC2CC(C1)C31NCCS1 (configuration not stated) | -4.53
6 | Cc1cc(C)cc(NC(=O)c2ccccc2CC[N+](=O)[O-])c1 | 58.2
7 | CC(C)(C)c1ccc(C(=O)NCCN2CCCC2)cc1 | -0.48
8 | O=C(NCCCN1CCN(CCCNC(=O)c2ccc(F)cc2)CC1)c1ccc(F)cc1 | -9.24
9 | CCOC(=O)c1ccc(NC(=O)NCCc2ccccc2OC)cc1 | 5.79
10 | CCN(CC)C(=O)c1c(C)[nH]c(=S)c(C#N)c1-c1ccco1 | -4.78
11 | Brc1ccc(-c2cn3ccccc3n2)cc1 | -4.5
12 | Brc1ccc(-c2cn3cccnc3n2)cc1 | -1.72
13 | O=C1C2=C(CCCC2)C(=O)N1CNc1ccccc1 | -13.7
14 | O=C1CCC(=O)N1CNc1cccnc1 | -9.49
15 | CCn1c(=S)sc2c(=O)n(-c3ccccc3)c(=S)[nH]c21 | -1.81
16 | COc1ccc(C(=O)N2CCN(c3ccccc3OC)CC2)cc1 | 0.49
17 | O=C(O)/C=C/c1ccc(S(=O)(=O)NCc2cccnc2)cc1 | -0.59
18 | CC1CCCC(NC(=O)CSc2ccc(F)cc2)C1C (configuration not stated) | -2.7
19 | CN(CC(O)COC(c1ccccc1)c1ccccc1)C1CCCCC1 (configuration not stated) | 5.91
20 | Cc1ccc(C)c(Oc2cc(NC(=O)CCCn3nc(C)c([N+](=O)[O-])c3C)cc([N+](=O)[O-])c2)c1 | 5.87
21 | Cc1ccccc1Oc1cc(NC(=O)CCCn2nc(C)c([N+](=O)[O-])c2C)cc([N+](=O)[O-])c1 | 4.71
22 | Cc1cc([N+](=O)[O-])nn1CCCC(=O)Nc1cc(Oc2ccccc2)cc([N+](=O)[O-])c1 | 33.1
23 | Cc1cc([N+](=O)[O-])nn1CCCC(=O)Nc1cc(Oc2ccc(F)cc2)cc([N+](=O)[O-])c1 | 76

Row | SMILES | inhibition [%]
24 | Cc1nn(CCCC(=O)Nc2cc(Oc3ccccc3)cc([N+](=O)[O-])c2)c(C)c1[N+](=O)[O-] | 4.46
25 | Cc1c(Cl)c([N+](=O)[O-])nn1CCCC(=O)Nc1cccc(Cl)c1 | -0.67
26 | CN1CCC(C2(O)c3ccccc3CCc3ccccc32)CC1 | -4.72
27 | Cc1ccc(-c2nn(-c3ccccc3)cc2/C=N/NC(=O)CSc2nnc(C)n2-c2ccccc2)cc1 | 5.75
28 | COc1cc(NC(=O)CCCc2c[nH]c3ccccc23)cc(OC)c1 | 13
29 | COc1ccc(/C=N/NC(=O)c2cc(C34CC5CC(CC(C5)C3)C4)[nH]n2)cc1OC | -1.09
30 | COCCN1C(=O)N[C@@H](c2cccc(F)c2)C(C(=O)OC)=C1C | -7.87
31 | CC(=O)c1ccc(NC(=O)C(NC(=O)c2ccccc2)=C(C)C)cc1 | -4.51
32 | Clc1ccc(-c2nc3cnccn3c2Nc2ccc3c(c2)OCO3)cc1 | 31
33 | Cc1ccc2nc(-c3ccncc3)c(Nc3ccccc3)n2c1 | 2.3
34 | Clc1ccc(-c2nc3ncccn3c2Nc2ccc3c(c2)OCO3)cc1 | 7.95
35 | Cc1ccc2nc(-c3ccco3)c(Nc3ccccc3)n2c1 | 2.97
36 | Cc1cccc2nc(-c3cccnc3)c(Nc3ccccc3)n12 | -0.36
37 | Cc1cccc2nc(-c3ccco3)c(Nc3ccccc3)n12 | -7.83
38 | Cc1ccc2nc(-c3cccnc3)c(Nc3ccccc3C)n2c1 | 5.59
39 | Cc1ccccc1Nc1c(-c2ccncc2)nc2ccc(Cl)cn12 | -2.88
40 | CCN1CCN(C(=O)COc2ccc3c(c2)C(=O)CC2(CCN(C(C)=O)CC2)O3)CC1 | -8.68
41 | CCOC(=O)C1CCN(C(=O)CSc2ccc(Cl)cc2)CC1 | 1.63
42 | O=C(c1ccc([N+](=O)[O-])c(CS(=O)(=O)c2ccc(Cl)cc2)c1)N1CCCCC1 | 3.1
43 | CCOC(=O)CSc1ccc2nnc(CCNS(=O)(=O)c3ccc(C)cc3)n2n1 | 4.15
44 | Cc1oc(C(C)(C)C)c(CN2CCCC2)c1C(=O)O | 5.71
45 | Cc1cccc(-c2nnc(SCC#N)n2C)c1 | 1.96
46 | CCOC(=O)c1cc(C(C)(C)C)nc(SC)c1C#N | 0.56

Row | SMILES | inhibition [%]
47 | COc1ccc(C(O)P(=O)(OCC(C)C)OCC(C)C)c(OC)c1 (configuration not stated) | 5.08
48 | Cc1cc(C)n2nc(C(=O)Nc3nccs3)nc2n1 | -4.36
49 | O=c1c2c3c(sc2nc2sc(CN4CCOCC4)cn12)CCCC3 | -5.88
50 | CC(=O)Nc1c(C(=O)C2CC2)oc2ccccc12 | 8.66
51 | O=C(O)CCSCC(=O)Nc1c(C(=O)C2CC2)oc2ccccc12 | -2.71
52 | CC1(C)Cc2ccccc2C(N/N=C/c2ccc([N+](=O)[O-])cc2)=N1 | 3.59
53 | CSCCC(NC(=O)c1ccc([N+](=O)[O-])cc1Cl)C(=O)OCC(=O)NCCCc1ccccc1 (configuration not stated) | -2.31
54 | Cc1cnc(C(=O)Nc2ccccc2-c2ccc(C)o2)cn1 | -0.7
55 | CC(=O)Nc1ccccc1-c1ccc(C)o1 | -8.39
56 | CCC(=O)N(C)CCc1cc2c(c(OC)c1/C=N/NC(=O)[C@H]1C[C@@H]1c1ccccc1)OCO2 | -2.15
57 | CN(C)c1ccc(NC(=S)NC(=O)/C=C/c2ccc(Cl)cc2)cc1 | 5.85
58 | COc1cc(C(CCN2CCOCC2)c2c(OC)cc(OC)c3c(C)cc(=O)oc23)cc(OC)c1OC (configuration not stated) | -15.3
59 | COc1cc(C(CCN2CCCCC2)c2c(OC)cc(OC)c3c(C)cc(=O)oc23)cc(OC)c1OC (configuration not stated) | -3.67
60 | COc1cc(C(CCN2CCCC2)c2c(OC)cc(OC)c3ccc(=O)oc23)cc(OC)c1OC (configuration not stated) | -13
61 | COc1cc(C(CCN2CCCC2)c2c(OC)cc(OC)c3c(C)cc(=O)oc23)cc(OC)c1OC (configuration not stated) | -6.56
62 | Cn1nc(-c2ccc(OCC(N)=O)cc2)c2ccccc2c1=O | 9.43
63 | O=S(=O)(Nc1ccc(-c2cn3ccsc3n2)cc1)c1ccc2c(c1)OCCO2 | -7.36
64 | O=C(O)c1cccc(CSc2ncn[nH]2)c1 | 3.99
65 | Cc1ccc(-n2cc(CN3CCN(Cc4nccn4C)CC3)c(-c3cccc(C)c3)n2)cc1 | -0.87
66 | CCn1ccnc1CNCc1cn(-c2cc(C)ccc2C)nc1-c1ccccc1 | 72
67 | Cc1ccc(-n2cc(CN(C)CCc3cn[nH]c3)c(-c3cccc(C)c3)n2)cc1 | 6.61
68 | CCn1ccnc1CN(C)Cc1cn(-c2ccccc2)nc1-c1ccc(OC)cc1F | 15
69 | CN(Cc1ncc[nH]1)Cc1cn(-c2ccccc2)nc1-c1ccc2c(c1)OCO2 | 6.67

Row | SMILES | inhibition [%]
70 | CN(Cc1cn(-c2ccccc2)nc1-c1ccc2c(c1)OCO2)Cc1nccn1C | 2.66
71 | Cc1ccc(-n2cc(CN(C)Cc3nccn3C)c(-c3ccc(F)cc3)n2)cc1 | 60.4
72 | Cc1ccc(C)c(-n2cc(CNCCCn3cccn3)c(-c3ccccc3)n2)c1 | -1.54
73 | CCS(=O)(=O)c1nc(S(=O)(=O)c2ccc(C)cc2)c(NCCCN(C)C)s1 | -3.12
74 | Cc1cccc(C(=O)N(c2ccccn2)C(C)c2ccco2)c1 (configuration not stated) | -1.89
75 | CC(c1ccccc1F)n1cc(C(=O)NCc2ccncc2)nn1 (configuration not stated) | -6.06
76 | O=C(NNC(=O)c1cc2cc(OC(F)(F)F)ccc2[nH]1)c1cccc(C(F)(F)F)c1 | 0.47
77 | CN(C)S(=O)(=O)c1ccc2c(c1)c(=O)c(C(=O)NCCCN1CCCCCC1)cn2C | 0.45
78 | O=C(COC(=O)c1ccccc1O)Nc1cc([N+](=O)[O-])ccc1Cl | -5.14
79 | S=C(NC1CCCCC1)c1ccc2c(c1)OCO2 | 0.26
80 | CCN1CC(CN(C)Cc2cn(-c3ccc(C)cc3)nc2-c2cccc(C)c2)CC1=O (configuration not stated) | 13.5
81 | Cc1ccc(-n2cc(CNCCCn3cccn3)c(-c3cccc(C)c3)n2)cc1 | 69.4
82 | CC(C)OC(=O)c1ccc(NC(=O)c2ccccc2)cc1 | 69.1
83 | CCCCOC(=O)c1ccc(N)cc1 | 78.1
84 | CCC(=O)Nc1cccc2c1C(=O)N(C)C2=O | -8.82
85 | COc1ccc(CCNC(=O)Cc2nn(C)c(=O)c3ccccc23)cc1OC | 1
86 | Cc1nnc(NC(=O)CSc2nnc(Cc3cccn3C)n2-c2cccc(C(F)(F)F)c2)s1 | 4.46
87 | CC(C)CN(C(=O)COC(=O)c1ccc(-c2ccccc2)cc1)C1CCS(=O)(=O)C1 (configuration not stated) | 4.21
88 | COc1ccc2cc(C(c3nnnn3CCc3ccccc3)N3CCC(O)CC3)c(=O)[nH]c2c1 (configuration not stated) | 4.28
89 | CCc1ccc2[nH]c(=O)c(C(c3nnnn3CCOC)N3CCN(c4ccccc4)CC3)cc2c1 (configuration not stated) | 2.21
90 | O=C(Cn1c(-c2cscn2)nc2ccccc21)Nc1ccc2ccccc2c1 | 5.71
91 | CC(=O)NCCn1c(SCC(=O)c2ccc(Cl)cc2)nc2ccccc2c1=O | -2.5
92 | Cc1ccc(NC(=O)c2ccc([N+](=O)[O-])cc2Cl)nc1 | 1.78
